From PubChem BioAssay
Compounds with a hit are over-represented: about 19% of the library has one in this group of screens.
Shiga toxin inh: Shiga toxin inhibition | Vero cells, Shiga toxin protein synthesis inhibition reporter | inhibition, % at 38.7 µM | actives 9.2% (n = 290,000) | AID 2315; in the data active means inhibition mostly above about 28%, no sharp cut-off; inactive means mostly below about 43%; further: 0% is about no effect
Cycloheximide cs: affects cycloheximide protein synthesis inhibition readout, counter-screen. cell reporter, cycloheximide protein synthesis inhibition counterscreen. max response, %. actives 12% (n = 300,000); in the data active means max response mostly above about 13%, no sharp cut-off; inactive means mostly below about 14%; further: read at 38.3 µM for the half of the compounds with a filed dose; 0% is about no effect
Pf growth 96h: P. falciparum growth inhibition at 96 hour, primary screen for plastid delayed-death inhibitors. Potency, µM (top dose mostly 28.7 µM), for inactives: at the highest dose activity change, negative = inhibition, hits mostly inhibitors. actives 6.9% (n = 320,000). P. falciparum luciferase reporter growth, 96 h. AID 504834; further: potency means the concentration at half of the fitted maximal effect; on the % scale 0 is the no-effect control and ±100 the full control effect
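Delayed-death screen, second-generation endpoint: infected erythrocytes, 2% hematocrit, 0.05% parasitemia final; 96 hours at 37 C, 5% CO2; luciferase detection reagent; luminescence decrease equals reduced growth.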
SARS PLP yeast: SARS-CoV PLP inhibition in yeast; S. cerevisiae expressing SARS-CoV PLpro, growth rescue; Potency, µM (series often up to 32.9 µM), without a hit: at the highest dose activity, positive = growth rescue, usual class: activators; actives 0.19% (n = 330,000); calls by dose curve; further: potency means the concentration at half of the fitted maximal effect; 0% is about no effect; nearly all actives have a fitted effect of over 55% in size
Pf growth 48h: inhibits P. falciparum growth in the first generation, 48 h; P. falciparum luciferase growth in erythrocytes, 48 h; Potency, µM (top dose mostly 28.7 µM), inactives show at the top dose activity change, negative = inhibition, usual class: inhibitors; actives 5.9% (n = 310,000); AID 504832; further: potency means the concentration at half of the fitted maximal effect; on the % scale 0 is the no-effect control and ±100 the full control effect
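Compounds are pin-transferred into medium, infected erythrocytes (2% hematocrit, 0.1% parasitemia final) are added, and plates sit one parasite generation at 37 C in 5% CO2. Detection reagent is then added and luminescence measured.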
AMA1 RON2 block: AMA1-RON2 (P. falciparum) interaction inhibition; AlphaScreen AMA1-biotinylated RON2 peptide binding; Potency, µM (highest dose often 58.2 µM), for inactives: at the highest dose activity change, negative = inhibition, usual class: inhibitors; actives 0.2% (n = 360,000); AID 720542;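 further: potency means the concentration at half of the fitted maximal effect; 0% = vehicle wells and -100% = peptide control; nearly all actives have a fitted effect of over 45% in size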
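AMA1 (3D7) with his tag at 25 nM final met compounds first, then biotinylated RON2 peptide at 25 nM; detection used donor plus acceptor beads, 10 µg/mL apiece, read by AlphaScreen after 30 min at room temperature.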
An asterisk follows results filed as active; ? = inconclusive; / = not tested or not shown; [ ] = dose if it differs, or a comment. Unless noted, the call rests on the fitted dose curve; in most records, active means well fitted curve in the direction sought with a large enough effect; inconclusive means small, poorly fitted or top-dose-only effect, or another doubt; inactive means no such curve, though single readings can be large; an effect the other way counts as inactive or inconclusive.

SMILES	Shiga toxin inh	Cycloheximide cs	Pf growth 96h	SARS PLP yeast	Pf growth 48h	AMA1 RON2 block
COc1ccc(-c2cc(-c3cc(C)ccc3O)[nH]n2)cc1	80*	49*	?	-2%	?	53%
CC(C)C[C@H](NC(=O)[C@@H]1Cc2ccccc2CN1)C(=O)Nc1ccc(C(C)C)cc1	22	23*	?	2%	-16%	38%
NNc1nc2c(Cl)c(Cl)ccc2s1	30*	25*	-8%	-87%	2%	34%
O=C(COc1ccccc1Br)NC1CC1	67	15*	32%	2%	34%	14%
O=C(/C=C/Nc1cccc(C(F)(F)F)c1)c1ccco1	80*	39*	21%	-2%	52%	13%
Cc1ccc2nc(NC(=O)C3CCCN(S(=O)(=O)c4cccc5nsnc45)C3)sc2c1 (centres undefined)	27	25*	?	-10%	10µM*	-3%
Cc1ccc(/C=C2\SC(=S)N(CCCC(=O)Nc3cccc(C(=O)O)c3)C2=O)cc1	-11	1	-3%	3%	-6%	-10%
Cc1ccc(N/C=C/C(=O)c2cccs2)cc1C	32	31*	31%	0%	267%	0%
O=C(NC1CCCc2ccccc21)c1cccc(F)c1 (centres undefined)	/	/	/	/	/	15%
CC(C)CCOc1ccc(C2=NNC(=O)CC2)cc1	43*	26*	92%	13%	63%	18%
CCOc1ccc(C(=O)CCc2nc3ccccc3s2)cc1	62*	22*	50%	-6%	19%	3%
COCCC(=O)N1CCC(Oc2ccc(C(=O)NCCn3cccn3)cc2)CC1	-10	-2	?	-2%	-5%	13%
CCOC(=O)N/N=C/c1ccc(N2CCOCC2)s1	19	10	38%	7%	2.6µM*	-10%[11.6 µM]
COc1ccc(-c2nnc(SCC(=O)N3CCCc4ccccc43)o2)cc1OC	8	-5	12µM*	-4%	-8%	11%
O=C(CN1CCCCCCC1)NC(=O)NC1CCCCC1	51	23	?	-2%	0%	0%
Cc1c(O)c(CN2CCCC2)cc2c1oc(=O)c1ccccc12	-3	-1	6%	1%	1.5µM*	5%
C[n+]1ccccc1COc1ccc(C(C)(C)C)cc1	-10	-3	0.37µM*	2%	?	1%
C/C(=N\Nc1nc2ccccc2[nH]1)c1ccc2c(c1)OCCO2	53*	36*	?	3%	3.7µM*	1%
Cc1ccc(-c2csc(=Nc3cccnc3)n2CCCn2ccnc2)cc1C	-18	-3	3.7µM*	6%	10µM*	1%[2.32 µM]
CC(NC(=O)Nc1ccccc1F)C(C)(C)C (centres undefined)	12	11	-25%	-1%	-14%	-7%
Cn1c(N)c(C(=O)COC(=O)Cc2ccc(F)cc2)c(=O)n(C)c1=O	/	/	10%	-2%	29%	24%
COc1ccc(N(C)S(=O)(=O)c2cccc(C(=O)NC3CCC(C)CC3)c2)cc1 (centres undefined)	52	16*	?	2%	0%	-20%
Cc1cc(-n2c(C)cc(C(=O)CN3C(=O)NC4(CCCC4)C3=O)c2C)no1	23	27*	7%	-5%	?	0%
COc1cc(NS(=O)(=O)c2ccc(-n3cccn3)cc2)cc(OC)c1	/	/	/	/	/	-2%
COc1ccc(C)cc1S(=O)(=O)NC(C)C(=O)Nc1ccc2c(c1)OCO2 (centres undefined)	20	-3	?	2%	13%	-7%
SMILES	Shiga toxin inh	Cycloheximide cs	Pf growth 96h	SARS PLP yeast	Pf growth 48h	AMA1 RON2 block
COc1ccc(Oc2c(O)c3ccccc3n(C)c2=O)cc1	2	-3	-20%	?	24%	-1%
CC(=O)Nc1ccc(NC(=O)COc2cccc3ccccc23)cc1	/	/	/	/	/	2%
CCC(=O)Nc1ccc(C(=O)Cn2ncc(Cl)c(Cl)c2=O)cc1	54*	46*	-9%	-2%	-21%	-3%
CCC(Sc1nc(C)cc(C)n1)C(=O)Nc1ccc(Cl)cn1 (centres undefined)	8	-1	1%	-19%	?	-2%
Cc1ccc(-c2csc(=Nc3cccnc3)n2CCCN2CCCC2=O)cc1C	-12	-3	12µM*	4%	?	-1%[2.32 µM]
CO/N=C/C1CCN(c2ncc(C(F)(F)F)cc2Cl)C1=O (centres undefined)	56	6	26%	-5%	10%	22%
O=C(Cc1ccc(Br)cc1)N/N=C/c1ccc(-c2cccc(C(=O)O)c2)o1	102*	31*	54%	0%	34%	13%
NNC(=O)[C@H](Cc1ccccc1)NC(=O)Nc1ccc2c(c1)OCCO2	-3	2	?	-1%	9.3µM*	37%
CCOc1ccc(C(=O)Nc2cccc(-c3ccc(N4CCOCC4)nn3)c2)cc1OCC	/	/	?	0%	-14%	11%
CC(C)Oc1ccc(Nc2ncnc3ccccc23)cc1	82	45*	?	-1%	15%	5%
CCn1c(CCc2ccccc2)nnc1SCC(N)=O	-1	-3	94%	-1%	?	1%
O=C(NCCN1C(=O)C2C3C=CC(C3)C2C1=O)Nc1ccc(Br)cc1 (centres undefined)	65*	83*	125%	3%	/	14%
COc1cc(C(=O)NCCC(=O)NCCN2CCOCC2)cc(OC)c1OC	-8	-2	-18%	1%	0%	-10%
CCOc1ccc(-c2nc(CCl)cs2)cc1OC	41	17*	49%	0%	50%	0%
CCOc1ccc(NC(=O)CCN2C(=O)c3cccc([N+](=O)[O-])c3C2=O)cc1	-7	-2	?	1%	7%	4%
O=C(Nc1ccccc1Cl)Nc1cccnc1Cl	25	15	?	2%	14%	-13%
COc1ccc2cc3cc(C(=O)NCCCN4CCOCC4)oc3nc2c1	26	17	1.2µM*	2%	?	0%
O=C(NCCO)Nc1ccc2nc(-c3ccco3)c(-c3ccco3)nc2c1	6	-5	-18%	-1%	9%	/
Cc1csc(SCc2nnc(-c3ccccc3Br)o2)n1	78*	48*	-13%	2%	96%	0%
COc1nc(C)ccc1-c1noc(-c2ccccn2)n1	144*	57*	-4%	4%	164%	19%
COc1ccc(NC(=O)COC(=O)Cc2c(F)cccc2Cl)cc1OC	46	21*	0%	-3%	-2%	-18%
